Test results: PubChem BioAssay (NCATS)
Records with an inconclusive call do not appear. Active and inactive are the calls of the source. Unless noted, the rule behind the calls is not given here.

Experiments:
[1] = qHTS profiling of the MIPE4 collection as inhibitors of Plasmodium falciparum (3D7) proliferation (AID 743344);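 note: scaled between DMSO vehicle wells and 0.29 µM artemisinin as full inhibition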; conditions: P. falciparum 3D7 in erythrocytes, SYBR Green DNA fluorescence, 72 h; at 28.5 µM unless noted
In short: (§1)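 Parasite DNA was quantified by SYBR Green I fluorescence (ex 485, em 535 nm) after overnight lysis in saponin/Triton buffer at room temperature. Cultures at 0.3% parasitemia and 2.5% hematocrit were first exposed to compound for 72 h at 37 C; signals were normalised to artemisinin (0.29 uM) and vehicle wells.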

[2] = qHTS profiling of the MIPE4 collection as inhibitors of Plasmodium falciparum (DD2) proliferation (AID 743345); conditions: P. falciparum Dd2 in erythrocytes, SYBR Green DNA, 72 h; at 28.5 µM unless noted
In short: as §1

[3] = qHTS profiling of the MIPE4 collection as inhibitors of Plasmodium falciparum (DD2) proliferation (Rep 2) (AID 743346); conditions: P. falciparum Dd2 in erythrocytes, SYBR Green DNA, 72 h; at 28.5 µM unless noted
In short: as §1

[4] = High-throughput drug toxicity screening in the BPDCN cell line Gen2.2 (AID 1224824); conditions: Gen2.2 BPDCN cells; at 45.8 µM (top of the series) unless noted;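 note: cells exposed to compounds for 48 h before reading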
In short: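 Readout is ATP luminescence from Gen2.2 cells after two days of drug exposure in serum-containing medium at 37 °C. Values express percent activity, with vehicle defining full signal and 9.2 uM bortezomib defining zero.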

[5] = High-throughput drug toxicity screening in the BPDCN cell line Cal-1 (AID 1224825); conditions: Cal-1 BPDCN cell viability, qHTS; at 45.8 µM (top of the series) unless noted
In short: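 CellTiter-Glo luminescence after 48 h compound exposure; percent activity scaled with DMSO as 100% and bortezomib (9.2 uM final) as 0%. Cal-1 cells seeded at 500/well in RPMI, 10% FBS, no phenol red.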

[6] = qHTS assay for measurement of the activity of small molecule inhibitors on Zika virus induced Caspase-3 activity in human astrocytoma cells (AID 1224859; active = well fitted curve in the direction sought with a large enough effect; an effect the other way counts as inactive or inconclusive;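 note: plate controls were ZIKV-infected untreated cells for no effect and uninfected cells for full effect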)
In short: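 SNB-19 astrocytoma cells, 250/well, pretreated 1 h with compounds, then Zika virus at 2 FFU/cell for 6 h at 37 C; Caspase-Glo 3/7 luminescence after 30 min; percent inhibition normalised to uninfected and infected controls.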

[7] = qHTS Screen of the MIPE 4.0 Collection Against Ewings Sarcoma (RDES) (AID 1259252; active = well fitted curve in the direction sought with a large enough effect; an effect the other way counts as inactive or inconclusive; note: nearly all actives have a fitted effect of over 35% in size; note: potency is the fitted concentration of half-maximal effect)
In short: (§2)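 Log-phase cells in RPMI with 5% FBS attached for 4 h, then received compounds as a titration for 48 h at 37C, 5% CO2. Viability was read by CellTiter-Glo luminescence and normalized to DMSO and no-cell wells.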

[8] = qHTS Screen of the MIPE 4.0 Collection Against Ewings Sarcoma (TC71) (AID 1259253; active = well fitted curve in the direction sought with a large enough effect; an effect the other way counts as inactive or inconclusive; note: nearly all actives have a fitted effect of over 40% in size; note: potency is the fitted concentration of half-maximal effect)
In short: as §2

[9] = qHTS Screen of the MIPE 4.0 Collection Against Ewings Sarcoma (EW8) (AID 1259255; active = well fitted curve in the direction sought with a large enough effect; an effect the other way counts as inactive or inconclusive; note: nearly all actives have a fitted effect of over 35% in size; note: potency is the fitted concentration of half-maximal effect;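 for viability: 100% = DMSO-treated cells and 0% = medium-only wells without cells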)
In short: as §2

[10] = qHTS profiling of the MIPE4 collection as inhibitors of Plasmodium falciparum (HB3) proliferation (AID 743347);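 note: plate controls were DMSO vehicle wells for no effect and artemisinin wells for full effect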; conditions: P. falciparum HB3 in erythrocytes, SYBR Green DNA, 72 h; at 28.5 µM unless noted
In short: as §1

[11] = target: T1, Hexokinase-4 (Homo sapiens) + Glucokinase regulatory protein (Homo sapiens) (UniProt P35557+Q14397); test: qHTS assay for inhibitors of recombinant human GCK-GKRP interaction: Diaphorase-coupled assay (AID 743205; active = well fitted curve in the direction sought with a large enough effect; an effect the other way counts as inactive or inconclusive)
T1 sequence (P35557 whole entry, looked up): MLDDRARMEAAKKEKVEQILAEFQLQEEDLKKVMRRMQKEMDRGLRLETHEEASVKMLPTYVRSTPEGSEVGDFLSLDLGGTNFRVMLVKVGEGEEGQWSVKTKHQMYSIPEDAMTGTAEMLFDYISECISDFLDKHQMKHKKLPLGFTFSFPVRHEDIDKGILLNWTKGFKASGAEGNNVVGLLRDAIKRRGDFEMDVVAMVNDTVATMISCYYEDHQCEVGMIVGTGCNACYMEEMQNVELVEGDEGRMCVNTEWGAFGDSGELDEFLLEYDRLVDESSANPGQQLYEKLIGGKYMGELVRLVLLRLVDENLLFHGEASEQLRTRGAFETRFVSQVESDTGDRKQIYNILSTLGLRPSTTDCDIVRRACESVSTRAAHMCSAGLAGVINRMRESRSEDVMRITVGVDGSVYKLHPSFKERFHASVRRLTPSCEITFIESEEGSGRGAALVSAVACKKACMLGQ
T1 sequence (Q14397 whole entry, looked up): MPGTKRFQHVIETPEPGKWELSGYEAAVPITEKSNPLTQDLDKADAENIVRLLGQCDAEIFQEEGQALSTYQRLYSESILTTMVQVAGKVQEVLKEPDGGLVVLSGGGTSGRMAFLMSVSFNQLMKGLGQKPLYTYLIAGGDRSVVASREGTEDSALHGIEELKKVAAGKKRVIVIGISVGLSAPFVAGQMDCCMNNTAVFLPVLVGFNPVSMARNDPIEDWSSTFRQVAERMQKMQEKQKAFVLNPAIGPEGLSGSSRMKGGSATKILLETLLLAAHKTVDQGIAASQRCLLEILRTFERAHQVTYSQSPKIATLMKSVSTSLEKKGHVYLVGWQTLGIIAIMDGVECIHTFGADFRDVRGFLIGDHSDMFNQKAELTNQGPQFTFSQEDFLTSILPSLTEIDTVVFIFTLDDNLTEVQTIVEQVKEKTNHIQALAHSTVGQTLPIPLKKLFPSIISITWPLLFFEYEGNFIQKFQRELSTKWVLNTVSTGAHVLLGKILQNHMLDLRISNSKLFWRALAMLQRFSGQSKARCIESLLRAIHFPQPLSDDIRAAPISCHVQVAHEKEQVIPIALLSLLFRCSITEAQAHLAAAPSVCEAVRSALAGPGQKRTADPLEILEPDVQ
In short: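 Signal derives from resorufin generated by diaphorase, linked to GCK turnover of glucose (5 mM) and ATP (0.4 mM). Enzyme complex was added after a 20-minute compound preincubation and monitored for 30 minutes.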

[12] = target: T1, Hexokinase-4 (Homo sapiens) + Glucokinase regulatory protein (Homo sapiens); test: qHTS assay for inhibitors of recombinant human GCK-GKRP interaction: ADP-Glo assay (AID 743206; active = well fitted curve in the direction sought with a large enough effect; an effect the other way counts as inactive or inconclusive;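 note: plate controls were DMSO plus enzyme for no effect and no enzyme for full effect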)
In short: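 Pin-transferred compounds meet a 15 nM GST-GCK/15 nM FLAG-GKRP/2 uM S6P mix (dispense concentrations). ATP is then added to 0.4 mM final with 5 mM glucose, and the reaction runs 60 min at room temperature. ADP is quantified luminescently.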

[13] = target: T1, Hexokinase-4 (Homo sapiens) + Glucokinase regulatory protein (Homo sapiens); test: qHTS assay for inhibitors of recombinant human GCK-GKRP interaction: HTRF assay (AID 743207; active = well fitted curve in the direction sought with a large enough effect; an effect the other way counts as inactive or inconclusive;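 note: 0% = DMSO with GCK present and -100% = DMSO wells lacking GCK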)
In short: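 Titration screening format: recombinant GST-GCK and FLAG-GKRP at 5 nM, S6P at 2 uM, labelled anti-tag antibodies, 60 min at RT, dual-wavelength HTRF readout.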

[14] = qHTS Assay for Identifying Gametocytocidal Compounds (AID 743244; active = well fitted curve in the direction sought with a large enough effect; an effect the other way counts as inactive or inconclusive;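 note: % is set by controls: 0 for no effect and ±100 for the full control effect; actives lower the fluorescent signal which means gametocytes are killed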); conditions: P. falciparum 3D7 stage III-V gametocytes, alamarBlue, 72 h; max response: stronger effect = lower value
In short: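 Stage III-V P. falciparum 3D7 gametocytes, 20,000 per well, were exposed to compounds for 72 h at 37C, 5% CO2. AlamarBlue was then added for 24 h and viability was read as fluorescence at Ex 525/Em 598 nm.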

[15] = qHTS profiling for inhibitors of Plasmodium falciparum (3D7) proliferation (AID 743322);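 note: infected erythrocytes exposed to compound for 72 h before lysis; 100% = DMSO vehicle wells and 0% = 0.29 µM artemisinin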; conditions: P. falciparum 3D7 proliferation; at 28.7 µM (top of the series)
In short: as §1

[16] = qHTS profiling for inhibitors of Plasmodium falciparum (DD2) proliferation (AID 743323); conditions: lower = more inhibition; at 28.7 µM (top of the series)
In short: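 1536-well qHTS; infected RBCs 0.3% parasitemia/2.5% Hct final; cpd 72 h 37 C 5% CO2; lysis buffer + SYBR Green I, o/n RT dark; FI 485/535; norm. to 0.29 uM artemisinin and DMSO, plate-stack corrected.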

[17] = qHTS profiling for inhibitors of Plasmodium falciparum (HB3) proliferation (AID 743324; active = well fitted curve in the direction sought with a large enough effect; an effect the other way counts as inactive or inconclusive;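 note: 100% = DMSO vehicle wells and 0% = artemisinin-treated control wells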); conditions: Plasmodium falciparum HB3 blood-stage proliferation; at 28.7 µM (top of the series)
In short: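 SYBR Green fluorescence (485 ex/535 em) of lysed cultures, incubated overnight at room temperature in the dark, quantifies parasite DNA. Infected erythrocytes at 0.3% parasitemia and 2.5% hematocrit were exposed 72 h; values normalized to DMSO and 0.29 uM artemisinin controls.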

[18] = qHTS assay for measurement of the activity of small molecule inhibitors on Zika virus induced Caspase-3 activity in human iPSC derived neural progenitor cells (hNPCs) (AID 1224857; active = well fitted curve in the direction sought with a large enough effect; an effect the other way counts as inactive or inconclusive; note: % of control where 0% means no effect; nearly all actives have a fitted effect of over 65% in size)
In short: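 Human iPSC-derived neural progenitor cells pretreated 1 hr with compounds, then infected with Zika virus (2 FFU/cell) for 6 hours at 37 C. Caspase-3/7 measured by Caspase-Glo luminescence; % inhibition calculated from induction scaled to uninfected (0%) and infected (100%) wells.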

SMILES | parasite growth, % of DMSO control [1] [%] | parasite growth remaining, % of DMSO control (lower = more inhibition) [2] [%] | parasite growth, % of control (lower = inhibition) [3] [%] | cell viability, % of control (lower = more cytotoxic) [4] [%] | viability (% of control) [5] [%] | Potency [6] | Potency [7] | Potency [8] | Potency [9] | growth, % of control [10] [%] | outcome [11] | outcome [12] | outcome [13] | max response [14] | remaining parasite growth % (stronger effect = lower value) [15] [%] | activity, percent of control [16] [%] | remaining proliferation (% of control), lower = more inhibition [17] [%] | Potency [18]
CC(C)(N)c1ccc(-c2nc3ccccc3nc2-c2ccccc2)cc1 | 21.6 | 18.1 | 26.5 | 8.3 | 4.03 | inactive | 26.4 µM (active) | 26.4 µM (active) | 20.9 µM (active) | – | – | – | – | – | – | – | – | –
CNC(=O)c1ccc(Nc2cc(Nc3ccccc3S(=O)(=O)C(C)C)c3cc[nH]c3n2)nc1 | 4.82 | 11.9 | – | 19.7 | 3.36 | inactive | 5.9 µM (active) | – | 0.59 µM (active) | 2.73 | – | – | – | – | – | – | – | –
CN[C@H](CC(C)C)C(=O)N[C@H]1C(=O)N[C@@H](CC(N)=O)C(=O)N[C@@H]2C(=O)N[C@H]3C(=O)N[C@H](C(=O)N[C@H](C(=O)O)c4cc(O)cc(O)c4-c4cc3ccc4O)[C@H](O)c3ccc(c(Cl)c3)Oc3cc2cc(c3O[C@@H]2O[C@H](CO)[C@@H](O)[C@H](O)[C@@H]2O[C@H]2C[C@](C)(N)[C@H](O)[C@H](C)O2)Oc2ccc(cc2Cl)[C@H]1O | 387 | – | – | 160 | 93.1 | inactive | inactive | inactive | inactive | – | inactive | inactive | inactive | -6.25% (inactive) | – | – | – | –
O=C(O)C(=O)Nc1cccc(C2=NN=N[N]2)c1 | – | – | – | 222 | 113 | inactive | inactive | inactive | inactive | – | – | – | – | – | – | – | – | –
Cc1cnc(Nc2ccc(CN3CCOCC3)cc2)nc1Nc1cccc(S(=O)(=O)NC(C)(C)C)c1 | 4.59 | – | 16.8 | 1.99 | 3.36 | inactive | 3.32 µM (active) | 3.32 µM (active) | 2.64 µM (active) | 4.53 | – | – | – | – | – | – | – | –
C#CCC(Cc1cnc2nc(N)nc(N)c2n1)c1ccc(C(=O)N[C@@H](CCC(=O)O)C(=O)O)cc1 (stereo partly drawn) | 21.7 | 8.51 | – | 51.7 | 36.9 | – | 0.0372 µM (active) | – | 0.0372 µM (active) | 18 | – | – | – | 4% (inactive) | – | – | – | –
c1ccc2c(Oc3nc(Nc4ccc(N5CCOCC5)cc4)c4ncn(C5CCCCC5)c4n3)cccc2c1 | 6.5 | 8.01 | 33.7 | 187 | 100 | inactive | inactive | inactive | inactive | 9.45 | – | – | – | – | -0.456 | 1.45 | -1.02 | –
CCCCC(=O)O[C@]1(C(=O)CO)[C@@H](C)C[C@H]2[C@@H]3CCC4=CC(=O)C=C[C@]4(C)[C@@]3(F)[C@@H](O)C[C@@]21C | 13.5 | 78.8 | – | 44 | 51.8 | inactive | inactive | inactive | inactive | 22.8 | – | – | – | – | – | – | – | –
CC1(C)[C@H](O[C@H]2O[C@H](C(=O)O)[C@@H](O)[C@H](O)[C@H]2O[C@@H]2O[C@H](C(=O)O)[C@@H](O)[C@H](O)[C@H]2O)CC[C@@]2(C)[C@H]1CC[C@]1(C)[C@H]2C(=O)C=C2[C@H]3C[C@@](C)(C(=O)O)CC[C@]3(C)CC[C@]21C | 99.2 | 97.4 | – | 153 | 125 | inactive | inactive | inactive | inactive | 109 | – | – | – | – | – | – | – | –
COc1ccc(Nc2cc(-c3cnc(N)nc3)nc(N3CCOCC3)n2)cn1 | – | 11.1 | 27.1 | 28.9 | 25.7 | inactive | 5.9 µM (active) | 14.8 µM (active) | 11.8 µM (active) | 6.14 | – | – | – | – | – | – | – | –
CCCNC(=O)[C@H]1O[C@H]1C(=O)N[C@H](C(=O)N1CCC[C@@H]1C(=O)OC)C(C)CC (stereo partly drawn) | 88 | 94.3 | 52.3 | 18.6 | 8.18 | – | 3.32 µM (active) | 6.62 µM (active) | 11.8 µM (active) | 102 | – | – | – | – | – | – | – | –
CCc1cnn2c(NCc3ccc[n+]([O-])c3)cc(N3CCCC[C@@H]3CCO)nc12 | 14.9 | 14 | 12.6 | 4.38 | 3.16 | inactive | 0.0418 µM (active) | 0.0264 µM (active) | 0.0235 µM (active) | – | – | – | – | – | – | – | – | –
C=CC[C@@H]1C=C(C)C[C@H](C)C[C@H](OC)[C@H]2O[C@@](O)(C(=O)C(=O)N3CCCC[C@H]3C(=O)O[C@H](C(C)=C[C@@H]3CC[C@H](O)[C@H](OC)C3)[C@@H](C)[C@@H](O)CC1=O)[C@@H](C)C[C@@H]2OC | – | 8.99 | 10.3 | 17.2 | 44.2 | – | 2.64 µM (active) | 1.87 µM (active) | 1.66 µM (active) | 44.7 | – | – | – | – | – | – | – | inactive
C[C@H](NC(=O)Cc1cc(F)cc(F)c1)C(=O)N[C@H](C(=O)OC(C)(C)C)c1ccccc1 | 74.2 | 95.2 | 79.9 | 89 | 96.1 | – | inactive | – | inactive | 99.7 | – | – | – | – | – | – | – | inactive
CC(C)[C@H](CO)Nc1nc(Nc2cccc(Cl)c2)c2ncn(C(C)C)c2n1 | 8.7 | 21.1 | 17.2 | 2.15 | 1.87 | inactive | 5.9 µM (active) | 7.43 µM (active) | 16.6 µM (active) | 5.25 | – | – | – | – | – | – | – | –
COc1cc(C(C)C)c(Oc2cnc(NC(CO)CO)nc2N)cc1I | – | 86.9 | – | 294 | 1.88 | – | 0.935 µM (active) | – | 7.43 µM (active) | 97.9 | – | – | – | – | – | – | – | inactive
O=C(NCc1ccccc1)[C@H](Cc1ccccc1)NC(=O)[C@@H]1O[C@@H]1C(=O)NCCc1ccc(O)cc1 | 17.3 | 44.7 | 16.7 | 49 | 54.1 | inactive | 1.05 µM (active) | 1.05 µM (active) | 1.05 µM (active) | – | – | – | – | – | – | – | – | –
